Laboratory results from ChEMBL document CHEMBL1201862, “PubChem BioAssay data set” (2004).
The campaign covered roughly 350,000 compounds. About 700 (0.2%) were called active. The calls are words filed in the database; no cut-off is given here. Shown is part of a subset that was picked to be rich in actives.

Biological target: RecQ-like DNA helicase BLM (Homo sapiens) (UniProt P54132)
Assay: qHTS Assay for Inhibitors of Bloom's syndrome helicase (BLM).
Assay type: functional

RecQ-like DNA helicase BLM (Homo sapiens), sequence (P54132 whole entry): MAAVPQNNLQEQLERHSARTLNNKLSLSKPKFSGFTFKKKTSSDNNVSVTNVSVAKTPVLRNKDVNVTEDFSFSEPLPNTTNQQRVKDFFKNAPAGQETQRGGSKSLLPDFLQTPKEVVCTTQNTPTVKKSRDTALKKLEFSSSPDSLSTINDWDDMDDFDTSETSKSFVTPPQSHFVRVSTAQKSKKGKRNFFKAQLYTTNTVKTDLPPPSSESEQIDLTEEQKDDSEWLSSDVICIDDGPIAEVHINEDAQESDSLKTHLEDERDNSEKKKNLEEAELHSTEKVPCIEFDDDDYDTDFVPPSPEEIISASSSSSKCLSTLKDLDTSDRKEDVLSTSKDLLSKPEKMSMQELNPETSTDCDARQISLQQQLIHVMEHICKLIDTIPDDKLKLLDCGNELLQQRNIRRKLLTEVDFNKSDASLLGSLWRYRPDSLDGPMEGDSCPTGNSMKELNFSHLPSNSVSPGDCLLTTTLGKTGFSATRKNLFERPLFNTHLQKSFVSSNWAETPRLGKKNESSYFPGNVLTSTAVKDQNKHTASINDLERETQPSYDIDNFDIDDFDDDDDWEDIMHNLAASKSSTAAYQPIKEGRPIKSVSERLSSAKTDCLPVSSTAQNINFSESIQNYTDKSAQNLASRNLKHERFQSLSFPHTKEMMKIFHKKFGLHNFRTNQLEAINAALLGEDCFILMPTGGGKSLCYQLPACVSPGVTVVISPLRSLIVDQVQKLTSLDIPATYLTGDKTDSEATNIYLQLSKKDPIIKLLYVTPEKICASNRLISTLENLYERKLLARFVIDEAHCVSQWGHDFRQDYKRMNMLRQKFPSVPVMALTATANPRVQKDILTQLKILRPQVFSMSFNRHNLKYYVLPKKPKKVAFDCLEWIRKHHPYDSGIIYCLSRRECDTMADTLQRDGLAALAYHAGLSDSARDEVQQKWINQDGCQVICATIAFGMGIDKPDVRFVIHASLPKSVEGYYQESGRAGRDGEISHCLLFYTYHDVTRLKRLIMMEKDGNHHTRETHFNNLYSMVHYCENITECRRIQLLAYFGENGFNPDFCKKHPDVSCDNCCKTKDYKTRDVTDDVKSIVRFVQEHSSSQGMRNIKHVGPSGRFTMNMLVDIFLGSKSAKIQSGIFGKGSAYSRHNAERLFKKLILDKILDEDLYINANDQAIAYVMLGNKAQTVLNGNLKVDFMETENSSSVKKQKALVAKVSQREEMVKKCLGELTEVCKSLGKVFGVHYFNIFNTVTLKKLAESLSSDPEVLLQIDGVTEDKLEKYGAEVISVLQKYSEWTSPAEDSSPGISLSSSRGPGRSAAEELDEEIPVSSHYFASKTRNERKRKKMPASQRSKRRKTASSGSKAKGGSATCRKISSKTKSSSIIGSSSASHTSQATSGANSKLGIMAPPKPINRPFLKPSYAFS

Row | SMILES | Potency
1 | Nc1nc(N)c2nc(CNc3ccc(C(=O)N[C@@H](CCC(=O)O)C(=O)O)cc3)cnc2n1 | 20 µM (active)
